Results reported in PubChem BioAssay (EPA / NIEHS).
Inconclusive results are not listed. Calls of active or inactive are those of the source. The calls were made as follows: active = hit-call score of the fitted dose curve at least 0.9, where 1 is the maximum; inconclusive = response in the unintended direction; inactive = score below 0.9.

What was measured:
[1] = target: Cellular tumor antigen p53 (Homo sapiens) (UniProt P04637); assay: TOX21_p53_BLA_p2_ratio: Tox21 HCT-116 p53 Agonism Beta-lactamase Assay, Ratio, Phase 2 (AID 2283592)
In short: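 An inducible beta-lactamase reporter in HCT116 cells signals p53 pathway activation. After 16 h chemical exposure at 37C, cells load CCF4-AM substrate for 2 h at room temperature; activity is the cleaved/uncleaved emission ratio relative to DMSO.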

[2] = TOX21_p53_BLA_p4_viability: Viability Assessment in the Tox21 HCT-116 p53 Agonism Beta-lactamase Assay, Phase 4 (AID 2283597);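 also: hits lower the luminescence signal meaning cytotoxicity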
In short: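 Compound exposure of HCT116 cells lasts 16 h at 37C, 5% CO2, with DMSO stocks diluted 217-fold. Cellular ATP is then quantified by CellTiter-Glo luminescence after 30 min at room temperature.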

[3] = TOX21_p53_BLA_p5_viability: Viability Assessment in the Tox21 HCT-116 p53 Agonism Beta-lactamase Assay, Phase 5 (AID 2283600)
In short: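 Counter-readout for cytotoxicity: ATP-dependent luminescence from CellTiter-Glo, read in the beta-lactamase wells after 30 min at RT, following a 16 h compound exposure at 37C.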

[4] = target: Cellular tumor antigen p53 (Homo sapiens) (UniProt P04637); assay: TOX21_p53_BLA_p4_ratio: Tox21 HCT-116 p53 Agonism Beta-lactamase Assay, Ratio, Phase 4 (AID 2283601)
In short: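 HCT116 cells carrying an inducible beta-lactamase reporter were plated at 4000 cells/well, rested 5 h, then exposed to compounds in DMSO (217-fold dilution) for 16 h at 37C. CCF4-AM substrate was loaded 2 h at room temperature; 460/530 nm emission ratio scored gain-of-signal versus DMSO.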

[5] = target: Cellular tumor antigen p53 (Homo sapiens) (UniProt P04637); assay: TOX21_p53_BLA_p5_ratio: Tox21 HCT-116 p53 Agonism Beta-lactamase Assay, Ratio, Phase 5 (AID 2283599)
In short: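 HCT-116 cells carrying a p53-inducible beta-lactamase reporter were seeded at 4000 cells/well and dosed after 5 h with compound in DMSO (217-fold dilution). After 16 h at 37C, CCF4-AM substrate was added for 2 h, and the 460/530 nm emission ratio was scored as gain-of-signal versus DMSO.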

[6] = TOX21_TRB_BLA_Antagonist_Followup_viability: Viability Assessment in the Tox21 Thyroid Hormone Receptor beta Antagonism Beta-lactamase (BLA) Follow-Up Assay (AID 2283961)
In short: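 Cytotoxicity is measured in parallel with the antagonist-mode TRβ beta-lactamase screen, using ATP-coupled luciferase luminescence. Engineered HEK293T cells are treated for 18 h with 11-point compound series in triplicate.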

Measured: outcome

Sequence of Cellular tumor antigen p53 (Homo sapiens) (P04637 whole entry, looked up): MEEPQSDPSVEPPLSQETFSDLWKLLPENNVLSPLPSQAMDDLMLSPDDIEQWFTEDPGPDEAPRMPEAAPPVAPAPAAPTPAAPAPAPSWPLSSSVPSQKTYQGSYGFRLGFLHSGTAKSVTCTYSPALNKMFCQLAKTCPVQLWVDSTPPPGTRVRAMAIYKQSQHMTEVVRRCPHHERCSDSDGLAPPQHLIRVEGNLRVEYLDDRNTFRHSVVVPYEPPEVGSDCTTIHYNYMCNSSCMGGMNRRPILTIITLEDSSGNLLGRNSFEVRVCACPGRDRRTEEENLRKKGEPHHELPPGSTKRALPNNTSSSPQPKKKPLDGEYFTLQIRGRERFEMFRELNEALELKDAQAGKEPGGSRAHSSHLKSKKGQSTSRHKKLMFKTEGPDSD

O=C(O)CCS
inactive: [1] | [2] | [3] | [4]

CCCN(CC)C(CC)C(=O)Nc1c(C)cccc1C (stereo unspecified)
inactive: [1] | [5] | [3]

CO[C@H]1/C=C/O[C@@]2(C)Oc3c(C)c(O)c4c(O)c(c5c(nc6cc(C)ccn65)c4c3C2=O)NC(=O)/C(C)=C\C=C\[C@H](C)[C@H](O)[C@@H](C)[C@@H](O)[C@@H](C)[C@H](OC(C)=O)[C@@H]1C
inactive: [1] | [2] | [4]

CCCCCCCCCCCCCCBr
inactive: [1] | [2] | [3] | [4]

O=C1OC(=O)C2CC=CCC12 (stereo unspecified)
inactive: [1] | [5] | [3]

CC(C)OC(=O)CCC(=O)OC(C)C
inactive: [1] | [5] | [3] | [4]

NC(Cc1ccccc1)C(=O)O (stereo unspecified)
inactive: [1] | [2] | [4]

O=C(C(=O)c1ccc(Br)cc1)c1ccc(Br)cc1
inactive: [1] | [5]

S=C=Nc1ccc(N=C=S)cc1
inactive: [1] | [5] | [3]

CC(=O)OCC(=O)Nc1cc(C#N)cc(NC(=O)COC(C)=O)c1Cl
inactive: [1] | [2] | [3]

CC(CO)CO
inactive: [1] | [2] | [4]

C=C1[C@H](CO)[C@@H](O)C[C@@H]1n1cnc2c(=O)[nH]c(N)nc21
inactive: [1] | [2] | [3] | [4]

CC(C)(C)NCCO
inactive: [1] | [2] | [3] | [4]

COc1cc(S(C)=O)ccc1-c1nc2ncccc2[nH]1 (stereo unspecified)
inactive: [1] | [2] | [3] | [4]

CC/C=C(\C(=O)N[C@@H]1C(=O)N2C(C(=O)OCOC(=O)C(C)(C)C)=C(COC(N)=O)CS[C@H]12)c1csc(N)n1
inactive: [1] | [2] | [4]

C1CCc2nnnn2CC1
inactive: [1] | [5]

CC1=C(C(=O)O)N2C(=O)[C@@H](NC(=O)[C@H](N)c3ccccc3)[C@H]2SC1
inactive: [1] | [5] | [3]

C=CC(=O)OCC1CCCO1 (stereo unspecified)
inactive: [1] | [5]

O=CC1CC=CCC1 (stereo unspecified)
inactive: [1] | [2] | [3] | [4]

CCCCCCCCCCCCCCCCBr
inactive: [1] | [5]

NC(=O)OCC(O)COc1ccc(Cl)cc1 (stereo unspecified)
inactive: [1] | [5]

C=CCCCC
inactive: [1] | [2] | [3] | [4]

O=C(CS(=O)Cc1ccco1)NC/C=C\COc1cc(CN2CCCCC2)ccn1 (stereo unspecified)
inactive: [1] | [5]

Cc1ccc(/C(=C\CN2CCCC2)c2ccccn2)cc1
inactive: [1] | [2] | [3] | [4]

CCC(CO)(CO)[N+](=O)[O-]
inactive: [1] | [2] | [3]

CC1(C)O[C@@H]2C[C@H]3[C@@H]4CCC5=CC(=O)C=C[C@]5(C)[C@H]4[C@@H](O)C[C@]3(C)[C@]2(C(=O)CO)O1
inactive: [1] | [5] | [3]

OC(CCCN1CCCCC1)(c1ccccc1)c1ccccc1
inactive: [1] | [2] | [3]

CCCCCCCCCCCCOCCCN
inactive: [1] | [2] | [4]

C1COCCO1
inactive: [1] | [5] | [3]

CN(CC(=O)N1CCOCC1)Cc1c(Cl)cccc1NC(=O)c1ccccc1
inactive: [1] | [2] | [3] | [4]

CO[C@]1(NC(=O)CSC(F)F)C(=O)N2C(C(=O)O)=C(CSc3nnnn3CCO)CO[C@H]21
inactive: [1] | [5]

C=C(C)C(=O)OCCCCCCOC(=O)C(=C)C
inactive: [1] | [5] | [3]

CC(COc1ccccc1)NN (stereo unspecified)
inactive: [1] | [2] | [4]

CC(C)=CCC[C@@](C)(O)[C@H]1CC=C(C)CC1
inactive: [1] | [5]

CN1C(=O)c2ccc([N+](=O)[O-])cc2C1=O
inactive: [1] | [5] | [3] | [4]

Cc1ncc(COP(=O)(O)O)c(CN)c1O
inactive: [1] | [5] | [4]

C#C[C@]1(O)CC[C@H]2[C@@H]3CCC4=CC(=O)CC[C@@H]4[C@H]3C(=C)C[C@@]21CC
inactive: [1] | [5] | [4] | [6]

C=C(C)C(=O)OC1CC(C)CC(C)(C)C1 (stereo unspecified)
inactive: [1] | [5] | [4]

c1ccc(SCCSc2ccccc2)cc1
inactive: [1] | [5] | [4]

Cc1ccco1
inactive: [1] | [5] | [4]

O=C1NCCN1CCO
inactive: [1] | [5] | [3] | [4]

C=CC(C)(O)CC/C=C(/C)CCC=C(C)C (stereo unspecified)
inactive: [1] | [3]

C=C(C)C(=O)NCCC[N+](C)(C)C
inactive: [1] | [5] | [3] | [4]

CN(C)C=Nc1c(I)cc(I)c(CCC(=O)O)c1I
inactive: [1] | [3]
